# TDP1 inh: TDP1 (human) enzyme inhibition; Q9NUW8; recombinant TDP1, AlphaScreen DNA substrate cleavage; Potency, µM (titrated, usually from 130 µM), inactives show top-dose activity change, negative = inhibition, actives largely listed as inhibitors; 350,000 compounds, 0.28% hits; AID 485290; further: on the % scale 0 is the no-effect control and ±100 the full control effect; nearly all actives have a fitted effect of over 40% in size
# Target sequence (Q9NUW8 whole entry, looked up): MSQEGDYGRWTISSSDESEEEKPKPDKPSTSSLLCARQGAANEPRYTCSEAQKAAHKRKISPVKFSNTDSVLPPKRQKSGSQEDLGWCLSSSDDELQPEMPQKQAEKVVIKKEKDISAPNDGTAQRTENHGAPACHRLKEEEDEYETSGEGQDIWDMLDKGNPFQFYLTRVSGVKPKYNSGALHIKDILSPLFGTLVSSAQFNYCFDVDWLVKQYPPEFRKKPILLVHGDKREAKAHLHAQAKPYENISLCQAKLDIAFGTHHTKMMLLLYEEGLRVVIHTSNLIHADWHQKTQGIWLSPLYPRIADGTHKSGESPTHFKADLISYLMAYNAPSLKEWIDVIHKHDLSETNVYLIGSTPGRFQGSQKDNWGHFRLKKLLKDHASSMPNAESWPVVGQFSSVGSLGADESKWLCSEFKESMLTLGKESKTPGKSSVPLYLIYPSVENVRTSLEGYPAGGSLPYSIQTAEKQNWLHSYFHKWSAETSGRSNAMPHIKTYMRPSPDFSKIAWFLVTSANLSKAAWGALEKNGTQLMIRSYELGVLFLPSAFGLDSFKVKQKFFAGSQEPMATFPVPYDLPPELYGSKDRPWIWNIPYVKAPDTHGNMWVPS
#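 Signal: AlphaScreen proximity between streptavidin donor and anti-FITC acceptor beads on intact substrate. Reaction: Tdp1 1 nM, substrate 15 nM final, 5 min RT after 15 min compound preincubation.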
# DT40 TDP1 CPT: DT40-hTDP1 cell growth loss with CPT; chicken DT40 Tdp1-/-;hTDP1 cells + 20 nM CPT, ATP luminescence, 48 h; Potency, µM (doses to about 46.2 µM), for inactives: top-dose activity change, negative = growth inhibition, actives largely listed as inhibitors; 420,000 compounds, 12% hits; AID 686979; further: on the % scale 0 is the no-effect control and ±100 the full control effect; nearly all actives have a fitted effect of over 55% in size
#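 Chicken DT40 Tdp1-/- cells stably complemented with human TDP1 were seeded at 400 cells/well in medium containing 20 nM camptothecin, exposed to pin-transferred compounds, and grown at 37 °C for at least 48 hr. Viability was read as ATP luminescence.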
# TDP1 cell noCPT: qHTS for Inhibitors of human tyrosyl-DNA phosphodiesterase 1 (TDP1): qHTS in cells in absence of CPT | 420,000 compounds, 15% hits | DT40 Tdp1-/- hTDP1 cells, no CPT, ATP luminescence, 48 h | Potency, µM (doses to about 46.2 µM), for inactives: top-dose activity change, negative = growth inhibition, actives largely listed as inhibitors | AID 686978, 2013; further: on the % scale 0 is the no-effect control and ±100 the full control effect; nearly all actives have a fitted effect of over 55% in size
#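 Growth kinetics read by CellTiter-Glo luminescence after ≥48 hr at 37 °C. Cells: DT40 Tdp1-/- stably carrying human TDP1, 400 per well, compound exposure in the absence of CPT (DMSO vehicle).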
# ClpP mod: qHTS Assay for Activators of ClpP | purified B. subtilis ClpP, FRET peptide cleavage, 20 min | Potency, µM (doses to about 57.5 µM), inactives show at the highest dose activity change, negative = active | 340,000 compounds, 1.9% hits; active means well fitted falling curve with a large enough effect; inconclusive means small, poorly fitted or top-dose-only effect; inactive means no such curve, though single readings can be large or run the other way; further: the source files actives as falling curves though it sought activators and does not explain the sign; nearly all actives have a fitted effect of over 65% in size
#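 FRET quenching reversal measured ClpP activation: 10 microg/mL B. subtilis ClpP at pH 8 with the FRET-FV decapeptide, read at 430 nm after 320 nm excitation. The 20-min minus 0-min signal was scaled between DMSO/no-enzyme wells and ADEP (5.8 microM final).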
# An asterisk follows results filed as active; u = inconclusive; x = no result given; ! = not confirmed by another sample; [ ] = dose if it differs, or a comment. Rows were chosen to be rich in hits. Some 17% of all compounds tested hit in one or more screens of this group. Unless noted, the call rests on the fitted dose curve; in most records, active means well fitted curve in the direction sought with a large enough effect; inconclusive means small, poorly fitted or top-dose-only effect, or another doubt; inactive means no such curve, though single readings can be large; an effect the other way counts as inactive or inconclusive. Potency means the concentration at half of the fitted maximal effect.
SMILES,TDP1 inh,DT40 TDP1 CPT,TDP1 cell noCPT,ClpP mod
COC(=O)[C@@]12CCCCN1[C@H](c1ccc(-c3cccc(Cl)c3)cc1)[C@H]1C(=O)N(C)C(=O)[C@H]12,-2%,u,23µM*,-2%
O=C(NC(=S)Nc1cccnc1)c1cccc(Cl)c1,x,-5%,1%,-2%
CN(C(=O)c1cccc(NC(=O)Cc2ccc(NC(=O)C3CCCN(C(=O)C4CCCCC4)C3)cc2)c1)C1CCCC1 (centres undefined),x,u,u,-1%
CC1=CC2=NC(=O)CC(C)(C(=O)N(CC(=O)NC3CCCC3)c3cc(C)cc(C)c3)N2C=C1 (centres undefined),0%,13µM*,21µM*,4%
Cc1ccc(CSCC(=O)N(C)CC(=O)Nc2ccccc2Cl)cc1,1%,-7%,u,x
COc1cc(OC)cc(C(=O)Nc2ccc3c(c2)CCCN3C(=O)c2cccs2)c1,3%,18µM*,23µM*!,-1%
Cc1cccc(C)c1NC(=O)C(c1ccnc2ccccc12)N1CCN(CCN(C)C)CC1 (centres undefined),x,4.6µM*,5.2µM*,-3%
Oc1ccc2ccccc2c1/C=C/c1ccc2c(Br)cc(Br)c(O)c2n1,x,3.7µM*,5.2µM*,-2%
COc1cccc(-n2c(SCC(=O)N3CCc4ccccc43)nc3c([nH]c4ccccc43)c2=O)c1,4%,7.3µM*,10µM*,-3%
CC1(C)CC(=O)C=C(c2cn[nH]n2)C1,x,0%,-21%,-4%
CCCn1cc(S(=O)(=O)c2ccc(Cl)cc2)c(=O)c2cc(OC)ccc21,1%,16µM*,23µM*,-14%
Cc1ccc(C(=O)Nc2nc(=O)n(C(=O)CC(C)C)s2)cc1,5%,-29%,-18%,5%
O=C(CN1CCSc2ccccc21)N1CCCCC1,2%,x,x,0%
COc1cccc(NC(=O)C(=O)NCC(c2cccnc2)N2CCN(c3ccccc3)CC2)c1 (centres undefined),3%,u,18µM*,-1%
NC(=O)c1cc2ccncc2c2ccccc12,6%,13µM*,6.5µM*,4%
Cc1ccc(NC(=O)CCCN2C(=O)C(c3ccccc3)Oc3cccnc32)c(C)c1 (centres undefined),x,u,-26%,1%
CC1(C(=O)N2CC3(CC(c4cccc(NC(=O)COc5ccc(Cl)cc5)c4)=NO3)C[C@@H]2C(N)=O)CC1 (some centres undefined),6%,13µM*,15µM*,-9%
COc1ccccc1-c1cnc(C(O)c2cccc(F)c2)[nH]1 (centres undefined),x,-20%,-28%,-3%
Cc1cccnc1CN1CCN(C(=O)c2cc(COc3ccc4ncccc4c3)on2)CC1,3%,5.8µM*,7.3µM*,x
COCCNc1ncnc2c1c(-c1ccccc1)cn2-c1cccc(Cl)c1,7%,u,u,-8%
O=C(CCS(=O)(=O)c1ccc(F)cc1)Nc1nnc(-c2ccco2)o1,1%,u,u,x
Clc1ccc(CN=C(Nc2ccccc2)NC2CCCCC2)cc1,x,18µM*,23µM*,x
CNS(=O)(=O)c1cc(Nc2ncnc3sccc23)ccc1C,x,15µM*,u,-2%
N#Cc1cc2c(nc1SCc1cccnc1)CCCCC2,-1%,-24%,-23%,-5%
CCOc1ccc(NC(=O)CC2CC(C)(C)OC2=O)cc1 (centres undefined),0%,-1%,-9%,0%
SMILES,TDP1 inh,DT40 TDP1 CPT,TDP1 cell noCPT,ClpP mod
CCOc1cc(N2CCOCC2)c(OCC)cc1NC(=O)c1ccco1,3%,-18%,12µM*,0%
COC(=O)c1cc(C)sc1NC(=O)C1C2C=CC(CC2)C1C(=O)O (centres undefined),3%,-5%,-7%,-10%
Fc1ccc(-n2c(-c3ccco3)nc3nc4ccccc4nc32)cc1,-4%,-11%,-9%,u
CCCCCC(=O)NC(Nc1ccc(S(N)(=O)=O)cc1)C(Cl)(Cl)Cl (centres undefined),-2%,16µM*,u,-2%
COc1ccc(-c2csc(NC(=S)NC(=O)/C=C/c3ccco3)n2)cc1Br,3%,1.8µM*,3.7µM*,x
COc1cccc(Nc2nc(C(N)c3ccccc3)cs2)n1 (centres undefined),x,9.2µM*,12µM*,-7%
CC1CCC(C(=O)NC(C(=O)N2CCc3ccccc3C2)C(C)C)CC1 (centres undefined),0%,16µM*,u,2%
Cc1cnc(-n2ncc(C(=O)NCc3cccnc3)c2C)nc1-c1ccc(F)cc1,x,-11%[9.04 µM],-26%,x
CCOC(=O)CC(NC(=O)CCc1c(C)nc2cc(-c3ccccc3)nn2c1C)c1ccc(C)cc1 (centres undefined),7%,16µM*,18µM*,5%
Cc1nnc(NC(=O)CC(CN(C)S(=O)(=O)c2ccccc2)c2ccccc2)s1 (centres undefined),0%,-14%,-21%,2%
Cc1nn(C)c(C)c1C(C)NC(=O)c1cc(COc2cncc(Cl)c2)on1 (centres undefined),2%,-14%,-10%,2%
N#Cc1c(N2CCN(C(=O)c3ccco3)CC2)nc(-c2ccccc2)c2c1CCCC2,6%,26µM*,u,14µM*
Cc1nn(-c2ccccc2)c2nc(C3CC3)cc(C(=O)Nc3ccc(F)cc3)c12,-4%,16µM*,21µM*,4%
COC(=O)C(Cc1ccccc1)OS(N)(=O)=O (centres undefined),x,u,-1%,-3%
CCc1ccc(C(=O)c2cn(CC(=O)Nc3ccc4c(c3)OCCO4)c3ccc(C)cc3c2=O)cc1,4%,2%,-1%,2%
Cc1onc(-c2ccccc2)c1C(=O)N(CC(C)C)c1c(N)n(CC(C)C)c(=O)[nH]c1=O,1%,-9%,22%,-3%
Cc1ccc(Cn2c(C)c(C(=O)NCc3cccs3)sc2=O)cc1,x,u,-30%,-2%
O=S(=O)(Nc1ccc(O)c(Sc2nc3ccccc3s2)c1)c1ccc(F)cc1,0%,-20%,u,1%

# Assay outcomes from PubChem BioAssay.
